Shown are actives, neighbours in structure and some others; about 5.1% of the full set was active somewhere.
CRFBP-R2 agonist – CRF-BP/CRF-R2 complex agonism | activation, % at 13.2 µM | HEK293 CRF-R2/CRF-BP, calcium dye fluorescence (FLIPR); percent of saturating CRF peptide response | hit rate 0.46% among 350,000 | AID 588473;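 active = activation of at least 50%, plus an integration ratio under a set limit after plate pattern correction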
MPTP inh – blocks calcium-induced mitochondrial swelling; isolated mouse mitochondria, Ca2+ swelling absorbance, 30 min; inhibition, % at 10 µM; hit rate 1.4% among 360,000;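 active = inhibition of 50% or more, scaled per plate between neutral and stimulator controls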
NR3A LBD binder – modulates the human NR3A ligand-binding domain; NR3A LBD differential scanning fluorimetry, Tm shift; 0% = protein alone, 100% = glycine-bound protein; Tm shift relative to glycine control, % at 25 µM; hit rate 2.5% among 340,000; AID 1259313;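 active = melting temperature shift of at least 10% of the positive control shift, at one fixed dose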
TMEM16A act – mouse TMEM16A channel activation, primary screen. Q8BHY3. HEK293 TMEM16A/YFP-H148Q/I152L, iodide quench fluorescence; stronger effect = lower value. B-score at 10 µM. hit rate 0.3% among 340,000;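 active = fluorescence-ratio B-score plate-corrected deviation score at least 3 library SD below zero, with starting fluorescence score within 5 deviations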;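 also: channel opened by trigger with iodide after compound preincubation; score built on the fluorescence ratio of max minus min over baseline; more negative score means more quench and so TMEM16A activation or potentiation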
CRFR2-BP antag – blocks CRF-induced signaling of the CRF-BP/CRF-R2 complex | AID 588475 | inhibition, % at 11.8 µM | hit rate 0.59% among 350,000 | HEK293 CRF-R2/CRF-BP, CRF-induced calcium fluorescence;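 active = inhibition of the ligand-induced calcium signal above about 50% at the single tested concentration, limit read from the data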
ANO1 block – inhibitors of mouse TMEM16A calcium-activated chloride channel; HEK293 TMEM16A/YFP iodide influx fluorescence, ionomycin; normalized B-score (activity score, 25-100; higher = stronger inhibition) at 10 µM; hit rate 1.2% among 310,000; AID 588511;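 active = ratio plate-corrected score three or more library SD toward inhibition, starting fluorescence score within five deviations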;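 also: score derived from kinetic fluorescence span divided by baseline fluorescence per well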
A number is an active result; i = inactive; nt = no result given.

SMILES	CRFBP-R2 agonist	MPTP inh	NR3A LBD binder	TMEM16A act	CRFR2-BP antag	ANO1 block
Cc1cccc(N2CCN(Cc3cc(=O)n4ccsc4n3)CC2)c1C	i	i	i	-13.8	i	i
Cc1cc(C)n(CC(=O)NNC(=O)c2cccc(C(F)(F)F)c2)n1	i	i	i	i	i	i
COc1ccc(NC(=O)c2cc(-c3cc(Cl)ccc3O)n[nH]2)c(OC)c1	i	i	31	i	i	i
CC(=O)N1C[C@H]2CON(C)[C@H]2C[C@H]1c1cccc(N2CCOCC2)c1	i	i	nt	nt	i	nt
Cc1ccc(N2C(=O)CS/C2=C(\C(Cl)=C(Cl)Cl)[N+](=O)[O-])cc1	i	i	10.7	i	i	i
CC(=O)Nc1ccc(NC(=O)C(NS(=O)(=O)c2cccc3nsnc23)C(C)C)cc1 (stereo unspecified)	i	i	10.5	i	i	i
COc1cccc(NC(=O)Nc2nnc(CC(=O)Nc3ccccc3)s2)c1	i	i	23	i	i	i
O=C(N/N=C/c1c[nH]c2ccccc12)C1CC1(c1ccccc1)c1ccccc1 (stereo unspecified)	i	i	13	i	i	i
CN1CCN(c2nc3c(c(=O)n(C)c(=O)n3C)n2Cc2cccc3ccccc23)CC1	i	i	i	i	i	i
COc1cc([N+](=O)[O-])cc(/C=C2/SC(=S)N(Cc3ccccc3)C2=O)c1O	i	i	i	i	i	i
CSCCC(NC(=O)COc1cccc2ccccc12)C(=O)O (stereo unspecified)	i	i	i	i	i	i
COc1ccc(C(=O)OCC(=O)N2CCCCCC2)cc1S(=O)(=O)N1CCOCC1	i	i	i	i	i	nt
CC1(C(=O)NCc2ccccc2Br)CCN1Cc1ccc(-c2ccccc2)o1 (stereo unspecified)	nt	i	nt	nt	nt	nt
O=C(COc1ccc([N+](=O)[O-])cc1)Nc1ccccc1C(=O)NC1CC1	i	i	nt	i	i	i
O=C(OCC(=O)N1N=C(c2ccc(Cl)cc2)CC1c1ccco1)c1ccccc1O (stereo unspecified)	i	i	i	i	i	i
CSc1ccc(CNc2ccc(Cl)cc2)cc1	i	i	i	i	i	25
O=C(NCCc1c[nH]c2ccccc12)C(=O)c1c[nH]c2ccccc12	i	i	25	i	i	i
CCCCCCCCOC(=O)c1c(CSC(=N)N)n(C)c2cc(Br)c(OC(C)=O)cc12	i	i	40	i	i	i
CCOc1ccc(NC(C)=O)cc1	i	i	i	i	i	i
CC(C)n1cc(CN2CCCC(CNS(=O)(=O)c3cccc4cccnc34)C2)cn1 (stereo unspecified)	i	i	i	i	i	i
Cc1cc(NC(=O)c2ccc(C#N)cc2)n(-c2ccccn2)n1	i	i	i	-30	i	i
Cc1ccc(S(=O)(=O)N2CCN(CC(=O)N/N=C\c3ccc(Cl)c([N+](=O)[O-])c3)CC2)cc1	i	i	i	i	i	i
Cc1cccc(C(=O)OCC(=O)N(C)CC(=O)Nc2ccc(Cl)c(C(F)(F)F)c2)c1	i	i	12	i	i	nt
O=C(CSc1nnnn1-c1ccc(Cl)cc1)Nc1cccnc1Cl	i	i	i	i	i	i
CC(=O)NCCC(=O)Nc1cc(S(=O)(=O)Nc2ccc(Cl)cc2)ccc1N1CCCC1	i	i	i	i	i	i
SMILES	CRFBP-R2 agonist	MPTP inh	NR3A LBD binder	TMEM16A act	CRFR2-BP antag	ANO1 block
COc1ccc(OCCCC(=O)Nc2ccc(S(=O)(=O)N3CCOCC3)cc2)cc1	i	i	11.0	i	i	nt
O=C1c2ccccc2C(=O)N1CCc1nc(-c2ccccn2)no1	i	i	i	i	i	25
C=CCC[C@H](Cc1ccc(F)cc1)C(=O)OC[C@@H](NC(=O)[C@@H](CC=C)CC(=O)N[C@@H](CO)Cc1ccccc1)C(C)(C)C	i	i	31.0	i	i	nt
CCCCOC(=O)Oc1ccc2c(=O)c(Oc3cccc(C)c3)coc2c1	i	i	i	i	56	i
O=c1cc(-c2ccccc2)ss1	i	i	i	i	90	nt
COc1ccc(OC)c(-c2csc(NC(=O)c3ccc(F)cc3)n2)c1	i	i	i	i	i	i
CCN(CC(=O)Nc1c(F)cccc1F)C(=O)CCCc1cccs1	i	i	i	-39	i	nt
C#CCOCCOCCOCCNc1nc(N2CCN(C(=O)CCCCCCCCCCNC(=O)[C@H](CCCN=C(N)N)n3cc(C[C@@H](C)CC)nn3)CC2)nc(N2CCN(C(=O)CCCCCCCCCCNC(=O)[C@@H]([C@H](C)CC)n3cc(CCCCCN)nn3)CC2)n1	nt	nt	nt	nt	nt	25
CCOC(=O)c1c(C)n(C)c2cc(Br)c(OC)cc12	i	i	11	i	i	i
CC1(C(=O)NS(=O)(=O)Cc2cccc(Cl)c2)CCN1C(=O)c1ccc(C2CCCCC2)cc1 (stereo unspecified)	nt	i	nt	nt	nt	nt
O=C(Nc1ccc(Cl)cc1)Nc1nc(-c2sccc2Br)cs1	i	i	i	i	i	i
CCOC(=O)C1(Cc2cccc(OC)c2)CCN(Cc2ccccc2)CC1	i	i	i	i	i	i
COc1ccc(OC)c(NC(=O)C2(C)CCN2C(C)C)c1 (stereo unspecified)	nt	i	nt	nt	nt	nt
Cc1c(C#N)c(NC(=O)c2cccc(Cl)c2)n(Cc2ccccc2)c1C	i	i	i	i	i	i
CN(C)S(=O)(=O)c1ccc(Cl)c(C(=O)Nc2ccccc2[N+](=O)[O-])c1	i	i	i	i	i	i
O=C(Cc1nnc(NC(=O)Nc2ccc(Cl)cc2)s1)NCc1ccccc1	i	i	16	i	i	i
O=C(CN(Cc1ccccc1F)S(=O)(=O)c1ccc(Cl)cc1)NCC1CCCO1 (stereo unspecified)	i	i	i	i	i	i
CCCCOc1ccc(/C=C/C(=O)Nc2ccc(C(N)=O)cc2)cc1	i	i	21.5	i	i	i
O=C(COC(=O)Cc1ccc(F)cc1)NC(=O)c1ccccc1	i	i	i	i	i	i
O=C(Nc1ccc2c(c1)OCO2)c1cccs1	i	i	11	i	i	i
CCc1nc2c(OCc3ccc(C(=O)N(C)C)cc3)cccn2c1N(C)C(=O)Nc1ccccc1OC	nt	i	nt	nt	nt	nt
CCOC(=O)c1nn(-c2ccc(Cl)cc2)c2nnc(Cc3ccc(C)cc3)c(=O)n12	i	i	13.4	i	i	i
COc1ccc(CN2C(=O)C(CC(=O)NCCc3ccccn3)CC(C(=O)N(C)C)=C2C)cc1 (stereo unspecified)	i	i	nt	nt	i	nt
CC(C)(C)c1ccc(C(=O)NCCN2CCOCC2)cc1	i	i	i	i	i	i
C[C@@H]1CN([C@@H](C)CO)C(=O)c2cc(NS(=O)(=O)c3ccc(Cl)cc3)ccc2O[C@H]1CN(C)Cc1ccncc1	i	i	i	i	i	nt
COc1ccc(OCCOC(=O)CNS(=O)(=O)c2ccc(SC)c([N+](=O)[O-])c2)cc1	i	i	i	i	i	i
CC(=O)c1ccc(NC(=O)C(C)OC(=O)c2ccc(NS(=O)(=O)c3ccc(F)c(F)c3)cc2)cc1 (stereo unspecified)	i	i	11	i	i	i
O=C(NC(Cc1c[nH]c2ccccc12)C(=O)O)/C(=C/c1ccc(F)cc1)NC(=O)c1ccccc1 (stereo unspecified)	i	i	i	i	i	i
S=C(S)N1CCCC1	i	i	i	i	i	100
O=C(NCC1OCCc2ccccc21)c1ccc(NC(=O)c2cccc(Br)c2)cc1 (stereo unspecified)	i	i	28	i	i	i
